From PubChem BioAssay (NCI) come the findings set out here.

This is part of a sample that, as a whole, favours compounds with a hit. Of some 83,000 tested, about 20% had one in any assay.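 48-hour exposure, single concentration, 96-well plates; percent growth endpoint where 0 means no net growth. Active: below 10.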 A number with no mark means an inactive call. Activity calls are given as the source filed them.

Among the test systems are SK-MEL-2 melanoma; EKVX NSCLC; SN12C renal; UO-31 renal; TK-10 renal; ACHN renal; A498 renal; CCRF-CEM leukemia; MOLT-4 leukemia; SR leukemia; RPMI-8226 leukemia; OVCAR-8 ovarian; OVCAR-5 ovarian; OVCAR-4 ovarian; SK-OV-3 ovarian; IGROV1 ovarian; OVCAR-3 ovarian; HS 578T breast; CAKI-1 renal; NCI/ADR-RES ovarian.
What all share (assay): NCI-60 one-dose screen, 48 h (100 = growth as untreated, 0 = no growth, -100 = all killed)
What all share (conditions): 10 µM unless noted

As to `COc1ccc(NC(=O)c2ccc(/C=C/C(=O)c3ncc[nH]3)cc2)cc1`, the growth is 97.6% with SK-MEL-2 melanoma; 79.8% with EKVX NSCLC; 70.8% in the experiment on SN12C renal; 48.4% in the experiment on UO-31 renal; 88.8% in the experiment on TK-10 renal; 86.3% in the experiment with ACHN renal. The growth with A498 renal was 86.8%; with CCRF-CEM leukemia it was 29.1%; with MOLT-4 leukemia, 62.4%; in the experiment on SR leukemia, 13.4%; with RPMI-8226 leukemia, 16.7%; in the experiment with OVCAR-8 ovarian, 64.7%. Moreover, the growth in the experiment with OVCAR-5 ovarian was 107%; in the experiment on OVCAR-4 ovarian it was 82.5%; in the experiment on SK-OV-3 ovarian, 96.9%; in the experiment with IGROV1 ovarian it was 78%; with OVCAR-3 ovarian, 31.1%; with HS 578T breast, 94.7%.

`CC[C@H]1OC(=O)[C@H](C)[C@@H](O[C@H]2C[C@@](C)(OC)[C@@H](O)[C@H](C)O2)[C@H](C)[C@@H](O[C@@H]2O[C@H](C)C[C@H](N(C)C)[C@H]2O)[C@](C)(O)C[C@H](C)CN(C)[C@H](C)[C@@H](O)[C@]1(C)O`: the growth in the experiment with SK-MEL-2 melanoma was 117%; with EKVX NSCLC, 86.5%; in the experiment on SN12C renal, 93.9%; with UO-31 renal, 78.9%; in the experiment with TK-10 renal, 103%; in the experiment on ACHN renal it was 96.5%. Besides, the growth is 96.6% in the experiment with CAKI-1 renal; 120% in the experiment with CCRF-CEM leukemia; 103% in the experiment with MOLT-4 leukemia; 107% in the experiment with RPMI-8226 leukemia; 115% in the experiment on OVCAR-8 ovarian; 100% in the experiment with OVCAR-5 ovarian. The growth in the experiment with OVCAR-4 ovarian was 108%; in the experiment on SK-OV-3 ovarian it was 97.4%; in the experiment on IGROV1 ovarian, 98.3%; in the experiment with OVCAR-3 ovarian, 96%; with HS 578T breast, -29.8% (active); with NCI/ADR-RES ovarian, 95.2%.

Turning to `Cc1cc(N2CCSCC2)nc(NC2CCCC(Nc3ccnc4cc(Cl)ccc34)C2)n1` (centres undefined), the growth with SK-MEL-2 melanoma is -81% (active); in the experiment with EKVX NSCLC, 24.1%; in the experiment on SN12C renal, -29% (active); in the experiment with UO-31 renal, -94% (active); with TK-10 renal, -57.9% (active); with ACHN renal, -61.9% (active). Also, the growth in the experiment on A498 renal was 22.9%; in the experiment with CCRF-CEM leukemia it was -20.5% (active); with MOLT-4 leukemia it was -9.85% (active); with SR leukemia, -54% (active); in the experiment on RPMI-8226 leukemia it was -52.6% (active); with OVCAR-8 ovarian, -20.9% (active). The growth is 29.7% in the experiment with OVCAR-5 ovarian; 16.8% in the experiment on OVCAR-4 ovarian; 34.8% with SK-OV-3 ovarian; -16.1% (active) in the experiment on IGROV1 ovarian; -38.4% (active) in the experiment with OVCAR-3 ovarian; -34.2% (active) with HS 578T breast. The growth with NCI/ADR-RES ovarian was 1.15% (active).

On to `Cn1ccnc1C(=O)/C=C/c1ccc(CC(=O)Nc2ccccc2)cc1`, for which the growth in the experiment with SK-MEL-2 melanoma is 54.6%; in the experiment with EKVX NSCLC it was 17.6%; in the experiment on SN12C renal, 16.1%; with UO-31 renal it was 16%; in the experiment with TK-10 renal it was 17.6%; in the experiment with ACHN renal, 29%. In addition, the growth with A498 renal was 44.9%; with CCRF-CEM leukemia, 2.06% (active); in the experiment on MOLT-4 leukemia it was -1.23% (active); with SR leukemia it was -10.7% (active); with RPMI-8226 leukemia, -12.5% (active); in the experiment on OVCAR-8 ovarian, -0.35% (active). Also, the growth was 29.6% with OVCAR-5 ovarian; 31.4% in the experiment with OVCAR-4 ovarian; 27.3% in the experiment on SK-OV-3 ovarian; 12.7% in the experiment on IGROV1 ovarian; -7.34% (active) in the experiment with OVCAR-3 ovarian; 37.2% with HS 578T breast. The growth in the experiment on NCI/ADR-RES ovarian was 13.5%.

For `CSc1ccc(-c2ccccc(=O)c2O)cc1`, the growth with SK-MEL-2 melanoma was 15.2%; in the experiment on EKVX NSCLC it was 11.5%; in the experiment on SN12C renal, 11.9%; with UO-31 renal, -17.8% (active); in the experiment with TK-10 renal, 33.4%; in the experiment on ACHN renal it was 6.58% (active). Further, the growth was 36.2% in the experiment on A498 renal; 3.72% (active) in the experiment with CCRF-CEM leukemia; 2.65% (active) in the experiment on MOLT-4 leukemia; 5.18% (active) with SR leukemia; 10.1% with RPMI-8226 leukemia; 14.6% with OVCAR-8 ovarian. In addition, the growth is 52.9% with OVCAR-5 ovarian; 32.5% with OVCAR-4 ovarian; 11.8% in the experiment on SK-OV-3 ovarian; 12.7% in the experiment on IGROV1 ovarian; 25.1% with OVCAR-3 ovarian; 56.4% in the experiment with HS 578T breast. The growth with NCI/ADR-RES ovarian is 5.46% (active).

With `CC(=O)c1cc2c(N)c(C(=O)Nc3ccccc3)sc2nc1C`, the growth in the experiment with SK-MEL-2 melanoma is 33.3%; in the experiment on EKVX NSCLC it was 70.1%; in the experiment with SN12C renal, 90.8%; in the experiment with UO-31 renal it was 90.8%; with TK-10 renal, 76.4%; in the experiment with ACHN renal it was 91.7%. In addition, the growth in the experiment on A498 renal was 22%; with CCRF-CEM leukemia, 84.5%; in the experiment with MOLT-4 leukemia, 85.6%; in the experiment on SR leukemia, 51.8%; with RPMI-8226 leukemia, 89%; in the experiment with OVCAR-8 ovarian, 93.9%. The growth was 96% in the experiment with OVCAR-5 ovarian; 88.9% with OVCAR-4 ovarian; 28.8% in the experiment with SK-OV-3 ovarian; 83.9% in the experiment with IGROV1 ovarian; 90% with OVCAR-3 ovarian; 69.8% in the experiment with HS 578T breast. Further, the growth with NCI/ADR-RES ovarian is 75.9%.

For the molecule `O=c1ccccc(-c2ccc(-c3ccco3)cc2)c1O`, the growth is 19.9% with SK-MEL-2 melanoma; 11.8% in the experiment on EKVX NSCLC; 11.3% in the experiment with SN12C renal; -12.2% (active) with UO-31 renal; 33.5% in the experiment with TK-10 renal; 9.23% (active) in the experiment with ACHN renal. Moreover, the growth in the experiment with A498 renal is 39%; in the experiment on CCRF-CEM leukemia it was 5.03% (active); in the experiment on MOLT-4 leukemia, 7.73% (active); in the experiment on SR leukemia, 10%; with RPMI-8226 leukemia it was 8.75% (active); with OVCAR-8 ovarian it was 12.7%. The growth was 54.9% with OVCAR-5 ovarian; 23.7% in the experiment with OVCAR-4 ovarian; 18.2% in the experiment on SK-OV-3 ovarian; 12.9% with IGROV1 ovarian; 28.8% with OVCAR-3 ovarian; 59.3% in the experiment on HS 578T breast. Moreover, the growth with NCI/ADR-RES ovarian is 12%.

For the molecule `Cn1nc(N)c2cc([C@@H]3Nc4ccc5[nH]ncc5c4[C@H]4C5CCC(C5)[C@@H]34)ccc21` (some centres undefined), the growth with SK-MEL-2 melanoma was 46.6%; in the experiment on EKVX NSCLC, 47.1%; with SN12C renal, 50.7%; in the experiment with UO-31 renal, 40.6%; in the experiment on TK-10 renal, 80.4%; in the experiment on ACHN renal, 39.6%. Also, the growth in the experiment with CAKI-1 renal was 40.9%; in the experiment with CCRF-CEM leukemia, 16.7%; in the experiment on MOLT-4 leukemia it was 20.1%; in the experiment on SR leukemia it was 14.7%; with RPMI-8226 leukemia, 47.8%; in the experiment with OVCAR-8 ovarian, 38.2%. Moreover, the growth in the experiment with OVCAR-5 ovarian was 35.1%; with OVCAR-4 ovarian, 41.4%; in the experiment on SK-OV-3 ovarian, 41.7%; with IGROV1 ovarian, 27.3%; in the experiment on OVCAR-3 ovarian it was -16.2% (active); in the experiment on NCI/ADR-RES ovarian, 3.15% (active).
